High-throughput results from PubChem.
This is a sample that favours compounds with a hit; in the whole collection about 7.5% have one here.
SMN2 splice up: SMN2 splice variant enhancement; HEK293 SMN2-luciferase splicing reporter, luminescence, 30-36 h; Potency, µM (titrated, usually from 46.1 µM), without a hit: top-dose activity change, positive = activation, hits mostly activators; actives 2.8% (n = 210,000); further: % of control where 0% means no effect; nearly all actives have a fitted effect of over 55% in size
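HEK293 cells carry an SMN2 […]–luciferase reporter in which exon 7 inclusion puts luciferase in frame. Cells were plated 10-12 h before compound addition, then incubated 30-36 h at 37C. ONE-Glo luminescence was read; sodium butyrate at 4.5 mM final served as control.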
FLuc counter: inhibits or activates purified firefly luciferase, miR-21 counter-screen | P08659 | purified FLuc, Km substrates, luminescence inhibition | Potency, µM (highest dose often 57.5 µM), for inactives: at the top dose activity change, negative = inhibition, actives largely listed as inhibitors | actives 6.9% (n = 360,000);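 further: plate controls were vehicle for no effect and reference inhibitor for full effect; nearly all actives have a fitted effect of over 55% in size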
Target sequence (P08659 whole entry, looked up): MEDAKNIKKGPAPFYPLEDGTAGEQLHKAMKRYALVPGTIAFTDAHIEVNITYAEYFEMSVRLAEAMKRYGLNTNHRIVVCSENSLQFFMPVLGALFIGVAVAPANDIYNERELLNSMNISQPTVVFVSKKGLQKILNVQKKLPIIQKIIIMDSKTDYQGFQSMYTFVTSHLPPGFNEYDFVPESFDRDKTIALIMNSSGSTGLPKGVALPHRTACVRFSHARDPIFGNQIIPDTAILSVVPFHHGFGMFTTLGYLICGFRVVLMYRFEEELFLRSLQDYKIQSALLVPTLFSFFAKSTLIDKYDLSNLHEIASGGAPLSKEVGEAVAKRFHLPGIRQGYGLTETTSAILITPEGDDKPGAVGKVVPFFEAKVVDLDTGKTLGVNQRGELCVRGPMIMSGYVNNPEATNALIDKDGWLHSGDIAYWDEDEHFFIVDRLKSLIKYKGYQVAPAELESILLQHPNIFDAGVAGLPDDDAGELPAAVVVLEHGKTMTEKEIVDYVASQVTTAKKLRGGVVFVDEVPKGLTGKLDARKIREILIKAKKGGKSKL
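Biochemical qHTS of compounds, final roughly 60 µM downward over six points, against 10 nM purified firefly luciferase using Km concentrations of substrates (10 uM D-luciferin, 10 uM ATP) in Tris acetate pH 7.5 buffer; luminescence output.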
NPC1 promoter act: activators of NPC1 promoter; Potency, µM (highest dose often 9.22 µM), for the others: at the highest dose activation, hits mostly activators; actives 2.4% (n = 320,000); AID 485313; Huh7 NPC1 promoter luciferase reporter, 24 h; further: % of control where 0% means no effect; nearly all actives have a fitted effect of over 60% in size
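Readout is luciferase luminescence, reflecting NPC1 promoter activation in stably transfected Huh7 cells after 24 h compound exposure at 37 °C in reduced-serum medium with 10% FBS.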
ELG1 genotox: inducers of genotoxicity in HEK293T ELG1-luciferase cells; HEK293T ELG1-luciferase reporter, luminescence, 16 h; Potency, µM (series often up to 46 µM), for the others: at the top dose activity change, positive = activation, hits mostly activators; actives 1.3% (n = 330,000); AID 504466; further: % of control where 0% means no effect; nearly all actives have a fitted effect of over 60% in size
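Step 1: seed 2,000 HEK293T ELG1-luciferase cells per well. Step 2: add compound or DMSO, incubate 16 hr at 37 °C. Step 3: ONE-Glo, 30 min at room temperature, read luminescence.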
Rab9 prom act: activates the Rab9 promoter; actives 2.8% (n = 320,000); Potency, µM (top dose mostly 9.22 µM), for the others: at the top dose activation, negative = inhibition, actives largely listed as activators; Huh7 Rab9 promoter-luciferase reporter, luminescence, 24 h; AID 485297; further: % of control where 0% means no effect; nearly all actives have a fitted effect of over 60% in size
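Using Huh7 cells stably transfected with Rab9 promoter–luciferase, compounds were incubated 24 h at 37 °C, 5% CO2; luciferase luminescence was read 10 min after reagent addition.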
The depositor's hits bear a star; ? = inconclusive; · = not tested or not shown; [ ] = another dose, or the depositor's remark. The call rests on the fitted dose curve; in most records, active means well fitted curve in the direction sought with a large enough effect; inconclusive means small, poorly fitted or top-dose-only effect, or another doubt; inactive means no such curve, though single readings can be large; an effect the other way counts as inactive or inconclusive. Potency means the concentration at half of the fitted maximal effect.

SMILES	SMN2 splice up	FLuc counter	NPC1 promoter act	ELG1 genotox	Rab9 prom act
Cc1cccc2sc(N3CCN(C(=O)C4COc5ccccc5O4)CC3)nc12 (stereo not given)	·	-1%	0%	-3%	-5%
O=[N+]([O-])c1ccc2[nH]c(O)c(N=Nc3ccc(F)cc3)c2c1	·	0%	11%	0%	-2%
CSc1ncccc1C(=O)Nc1ccc2nc(C)sc2c1	·	17µM*	23%	12%	1%
c1ccc(C(Cc2nc(-c3ccncc3)no2)c2ccccc2)cc1	-91%	1%	-18%	?	2%[1.84 µM]
CCC(Cn1nnc2ccccc2c1=O)NC(=O)Nc1cccc(C)c1C (stereo not given)	-2%	0%	·	·	·
O=S(=O)(c1ccc(Br)s1)N1CCN(c2ccnc3cc(Cl)ccc23)CC1	·	-3%	4%	1%	-3%
Cc1ccc2oc(-c3ccc(C)c(NC(=O)/C=C/c4ccc(Cl)cc4)c3)nc2c1	20%	12µM*	·	·	·
c1ccc(CN=C2NN=C(c3cc4ccccc4o3)CS2)cc1	18%	17µM*	18%	1%	18%
COc1cc(C2=NOC(C(=O)N3CCCc4ccccc43)C2)cc(OC)c1OC (stereo not given)	2%	3%	-3%	-1%	-3%
CC(NCc1cc(Br)ccc1OCC(N)=O)C12CC3CC(CC(C3)C1)C2 (stereo not given)	·	6%	-3%	-4%	0%
O=C(NCc1ccc2c(c1)OCO2)c1cc(-c2ccccc2Cl)on1	12%	17µM*	1%	9%	-2%
O=C(NCc1ccco1)c1cc(-c2cccnc2)nc2ccccc12	-7%	-5%	-5%	-2%	-8%
O=C(N/N=C/c1ccccn1)c1ccc(Br)cc1	9%	11µM*	?	?	?
COc1cc(OC)c(C(=O)OCC(=O)c2cc(C)n(CC3CCCO3)c2C)cc1OC (stereo not given)	7%	21µM*	-1%	2%	3%
COCC(=O)OCC(=O)c1cc(C)n(-c2ccc(Br)cc2)c1C	-4%	12µM*	-1%	-3%	4%
COc1ccc(N/C=C(\C#N)c2nc3ccccc3n2C)c(OC)c1	-18%	2.7µM*	21%	-7%	0%
Nc1nccc(-c2cccs2)n1	14%	0%	-1%	0%	2%
Cc1ccc2cc(CCNC(=O)c3ccco3)c(=O)[nH]c2c1C	7.1µM*	4.3µM*	3.5µM*	?	1.4µM*
CCN(CC(=O)N1CCCC1)S(=O)(=O)c1ccc(Br)cc1	·	0%	-9%	-1%	6%
COc1ccc(C(=O)Nc2nc3ccccc3c(=O)[nH]2)cc1	13µM*	2.7µM*	0.71µM*	?	0.4µM*
O=C(Nc1ccc(N2CCN(C(=O)c3ccccc3)CC2)cc1)c1ccc(Br)o1	-14%	1%	8%	-25%	0%
O=C(Nc1ccc(OCC(=O)N2CCN(S(=O)(=O)c3ccccc3)CC2)cc1)c1ccco1	22%	11µM*	3%	-4%	-1%
CCCC(=O)N1CCN(c2ccc(NC(=O)c3sc4ccccc4c3Cl)cc2)CC1	-21%	3%	1%	?	1%
COc1ccc(CCNC(=O)c2ccc3ccccc3n2)cc1	·	?	6%	18µM*	22%
COc1ccc(OC)c(/C=N/NC(=O)c2cc3c(OC)cc(OC)cc3[nH]2)c1	·	15µM*	9%	-10%	3%
SMILES	SMN2 splice up	FLuc counter	NPC1 promoter act	ELG1 genotox	Rab9 prom act
CCc1ccc(-c2nc(-c3ccncc3)no2)cc1	7.9µM*	0.67µM*	0.35µM*	0.73µM*	?
CCOC(=O)C(C)n1nc(/C=C/c2ccc(OC)cc2)ccc1=O (stereo not given)	7%	-13%	8%	3%	-6%
CS(=O)(=O)Nc1ccc(C(=O)Nc2ccc3c(c2)OCCO3)cc1	?	19µM*	?	?	?
COc1cc(/C=C/c2nc3ccccc3c(=O)[nH]2)cc(Cl)c1O	·	-7%	15%	2%	0%
COC(=O)Cc1ccc(NC(=S)Nc2ccccn2)cc1	·	21µM*	14%	3%	?
O=C(/C=C/c1ccc2c(c1)OCO2)c1ccc[nH]1	16µM*	2.1µM*	3.2µM*	?	?
CCOc1ccc(/C=C2\SC(=S)N(Nc3ccccc3)C2=O)cc1OC	-2%	11µM*	-1%	12%	-6%
COC(=O)c1ccc(NC(=O)c2ccccc2N(C)S(C)(=O)=O)cc1	21%	0%	1%	0%	-5%
CC(C)C(NC(=O)c1ccccc1)C(=O)N/N=C\c1ccco1 (stereo not given)	4%	4%	-1%	0%	-4%
COc1ccc(-c2[nH]nc3nc(-c4cc(OC)c(OC)c(OC)c4)cc(C(=O)O)c23)cc1	·	2.7µM*	·	·	·
CC(=O)N(/N=C1\Sc2ccccc2C1=O)c1cccc(C)c1	5.6µM*	11µM*	?	?	14%
COc1ccc(C(C)=O)cc1COC(=O)c1cc2ccccc2cc1O	·	-3%	-2%	-7%	-3%
CCCCOC(=O)c1ccc(NC(=O)c2ccoc2C)cc1	?	?	21%	21µM*	?
COC(=O)Cc1ccc(NC(=S)NCc2ccccc2Cl)cc1	·	?	0%	-1%	-4%
CN(C)c1ccc(NC(=O)CCCc2ccccc2)cc1	16µM*	2.4µM*	4µM*	0.92µM*	1.6µM*
COc1cc2c(cc1OC)CN(c1ccc(C(F)(F)F)cn1)CC2	·	17µM*	27%	?	17%
Cc1cccc(OC(=O)c2cccnc2)c1	·	0%	-3%	1%	0%
O=C(/C=C/c1ccc(Cl)cc1)N1CCOCC1	·	27µM*	?	-6%	?
CCCN=CC1=C(O)CC(c2ccccc2)CC1=O (stereo not given)	-2%	3%	-2%	0%	0%
CC(=O)c1ccc(NC(=O)Nc2cccnc2)cc1	·	?	2.5µM*	21µM*	?
CCc1ccccc1NC(=O)CCC(=O)Nc1nnc(C(C)C)s1	·	4%	-5%	12%	1%
CCOc1ccc(-c2cccc(NC(=O)COc3ccc(Cl)cc3)c2)nn1	·	13µM*	9%	-3%	10%
CCn1c(=O)n(CCOC)c(=O)c2c3c(sc21)CCCC3	-1%	0%	-2%	0%	-4%
O=C(Nc1ccc(N2CCCCC2)cc1)c1ccc(F)cc1	3.5µM*	1.2µM*	0.89µM*	1.6µM*	0.45µM*
COC(=O)COc1ccc(/C=C2/NC(=O)N(CC(=O)OC)C2=O)cc1	·	4%	-5%	-1%	-8%
CCOC(=O)c1sc(NC(=O)c2ccc(S(=O)(=O)N(C)C)cc2)cc1C	-19%	-26%	-10%	-20%	-6%
